Source: PubChem (National Center for Advancing Translational Sciences (NCATS))
Shown are actives, neighbours in structure and some others; about 17% of the full set was active somewhere.
TGFb inhibitor: qHTS for Inhibitors of TGF-b; HepG2 CAGA-GFP TGF-b/SMAD3 reporter, GFP fluorescence, 18 h; TGF-beta stimulated, 500 pg/mL final; AID 588855, 2011; Potency, µM (series often up to 46.1 µM), for the others: at the highest dose activity, negative = inhibition, most hits filed as inhibitors; 410,000 compounds, 1.2% hits; further: on the % scale 0 is the no-effect control and ±100 the full control effect; nearly all actives have a fitted effect of over 65% in size
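Per well, imaged GFP fluorescence of HEPG2 CAGA-GFP cells gives the signal; cells get compound, then TGF-beta (500 pg/mL final), 18 h at 37 degrees C; %Activity versus -TGF-beta and +DMSO controls.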
DT40 TDP1 CPT: qHTS for Inhibitors of human tyrosyl-DNA phosphodiesterase 1 (TDP1): qHTS in cells in presence of CPT; chicken DT40 Tdp1-/-;hTDP1 cells + 20 nM CPT, ATP luminescence, 48 h; Potency, µM (highest dose often 46.2 µM), without a hit: top-dose activity change, negative = growth inhibition, usual class: inhibitors; 420,000 compounds, 12% hits; further: on the % scale 0 is the no-effect control and ±100 the full control effect; nearly all actives have a fitted effect of over 55% in size
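Chicken DT40 Tdp1-/- cells complemented with human TDP1, 400 cells/well, exposed to compounds plus 20 nM camptothecin for at least 48 h at 37 C; viability read as ATP content by CellTiter-Glo luminescence.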
HepG2 tox: qHTS for Inhibitors of TGF-b: Cytotox Counterscreen; Potency, µM (top dose mostly 46.1 µM), for the others: top-dose activity change, negative = cytotoxicity, hits mostly cytotoxic; 410,000 compounds, 0.76% hits; HepG2 CAGA-GFP viability, ATP luminescence, 18 h
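HepG2 CAGA-GFP cells (1000/well, DMEM with 1% FBS) received compound, then TGF-beta at 500 pg/mL final, and were incubated 18 hours at 37 degrees C. Viability was read by CellTiter-Glo luminescence. Media-only wells were set as complete cell-killing and DMSO as no toxicity.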
DT40 TDP1 no CPT: qHTS for Inhibitors of human tyrosyl-DNA phosphodiesterase 1 (TDP1): qHTS in cells in absence of CPT. Potency, µM (titrated, usually from 46.2 µM), without a hit: at the top dose activity change, negative = growth inhibition, most hits filed as inhibitors. DT40 Tdp1-/- hTDP1 cells, no CPT, ATP luminescence, 48 h. 420,000 compounds, 15% hits; further: on the % scale 0 is the no-effect control and ±100 the full control effect; nearly all actives have a fitted effect of over 55% in size
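Compound effects on proliferation are scored in DT40 Tdp1-/-;hTDP1 cells in the absence of CPT. ATP levels (CellTiter-Glo luminescence) are recorded after a ≥48 hr, 37 °C incubation.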
ATXN viability: Viability Counterscreen for Primary qHTS for Inhibitors of ATXN expression; S2 cells (HEK-293 line with an ATXN2-luciferase reporter) viability, CellTiter-Fluor protease fluorescence, 24 h; Potency, µM (highest dose often 56.7 µM), hits mostly cytotoxic; 400,000 compounds, 0.49% hits; AID 651635, 2014; further: nearly all actives have a fitted effect of over 40% in size
ATXN2 expr inh: Primary qHTS for Inhibitors of ATXN expression; HEK-293 ATXN2-luciferase reporter, luminescence, 24 h; Potency, µM (series often up to 57 µM), inactives show at the highest dose activity change, negative = inhibition, most hits filed as inhibitors; 360,000 compounds, 0.72% hits; AID 1745845, 2022; further: on the % scale 0 is the no-effect control and ±100 the full control effect; nearly all actives have a fitted effect of over 55% in size
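qHTS (up to 57 uM final) was run with 24 h compound exposure of reporter cells at 37 °C. Each well was multiplexed: SteadyGlo luminescence measured ATXN2-luciferase expression after a fluorogenic Gly-Phe-AFC viability readout (25 uM final).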
* = called active by the depositor. The call rests on the fitted dose curve; in most records, active means well fitted curve in the direction sought with a large enough effect; inconclusive means small, poorly fitted or top-dose-only effect, or another doubt; inactive means no such curve, though single readings can be large; an effect the other way counts as inactive or inconclusive. Potency means the concentration at half of the fitted maximal effect.

Results for Cc1cc(C)nc(SCC(=O)Nc2ccc(S(=O)(=O)N3CCCCC3)cc2)n1 ?
TGFb inhibitor: 13.6%; DT40 TDP1 CPT: inconclusive; HepG2 tox: -0.7%; DT40 TDP1 no CPT: inconclusive; ATXN viability: inactive; ATXN2 expr inh: -1.2%

How did C#Cc1ccc([C@H]2C=C(C(=O)N3CCN(Cc4ccccc4)CC3)O[C@@H](OCC)[C@@H]2CCCO)cc1 do in these assays?
TGFb inhibitor: 9.0%; DT40 TDP1 CPT: inconclusive; HepG2 tox: -18.0%; DT40 TDP1 no CPT: inconclusive; ATXN viability: inconclusive; ATXN2 expr inh: -12.9%

How did CCCc1nn2c(=O)cc(COC(=O)c3ccc(NC(=O)C4CCCCC4)cc3)nc2s1 do in these assays?
TGFb inhibitor: 5.5%; DT40 TDP1 CPT: inconclusive; HepG2 tox: 3.4%; DT40 TDP1 no CPT: inconclusive

Results for N=C(N)SCc1nc2ccccc2c(=O)n1-c1ccccc1Cl ?
TGFb inhibitor: -1.9%; DT40 TDP1 CPT: 25.9µM*; HepG2 tox: -2.1%; DT40 TDP1 no CPT: 20.6µM*; ATXN viability: inconclusive; ATXN2 expr inh: 28.9%

What do the screens show for `CN(C)c1nc(Cc2ccc(NC(=O)c3ccc4ccccc4c3)cc2)nc(Cl)c1CC(=O)O`?
ATXN2 expr inh: -1.2%

What do the screens show for `CCCCN1C(=O)C(O)(CC(=O)c2ccccc2OC)c2ccccc21` (stereo not given)?
TGFb inhibitor: 11.2%; DT40 TDP1 CPT: -1.8%; HepG2 tox: 9.0%; DT40 TDP1 no CPT: -3.6%; ATXN viability: inactive; ATXN2 expr inh: 3.7%

How did COc1cc(CCC(=O)Nc2nnc(C)s2)cc(OC)c1OC do in these assays?
TGFb inhibitor: 0.2%; DT40 TDP1 CPT: 4.61µM*; HepG2 tox: 5.3%; DT40 TDP1 no CPT: 2.91µM*; ATXN viability: inconclusive; ATXN2 expr inh: -3.4%

How did CC(C)=CCC/C(C)=C/CNC(=O)CC1C[C@H](C(=O)N(C(C)C)C(C)C)[C@@]2(C)c3[nH]c4ccccc4c3CCN2C1=O (stereo not given in full) do in these assays?
TGFb inhibitor: -8.7%; DT40 TDP1 CPT: 16.4µM*; HepG2 tox: -10.0%; DT40 TDP1 no CPT: 23.1µM*; ATXN viability: inactive; ATXN2 expr inh: 0.5%

Results for CCCN1CCN(C(=O)c2c(Cl)cnn2C)CC1 ?
TGFb inhibitor: -1.0%; DT40 TDP1 CPT: -7.3%; HepG2 tox: 9.8%; DT40 TDP1 no CPT: 10.8%; ATXN viability: inactive; ATXN2 expr inh: -2.5%

What do the screens show for `O=C(Nc1ccc(-c2nc3ccccc3[nH]2)cc1)c1ccco1`?
TGFb inhibitor: -7.6%; DT40 TDP1 CPT: 14.6µM*; HepG2 tox: -36.8%; DT40 TDP1 no CPT: 14.6µM*; ATXN viability: inactive; ATXN2 expr inh: 85.6%

How did COc1ccccc1Cc1c(-c2ccc(OC)c(OC)c2)nc2ccc(Br)cn12 do in these assays?
TGFb inhibitor: inconclusive; DT40 TDP1 CPT: 18.4µM*; HepG2 tox: -2.5%; DT40 TDP1 no CPT: 5.8µM*; ATXN viability: inconclusive; ATXN2 expr inh: inconclusive

Results for COc1ccc(-c2c(C)nn3c(N)c(C#N)cnc23)cc1OC ?
TGFb inhibitor: -14.5%; DT40 TDP1 CPT: 7.31µM*; HepG2 tox: -1.0%; DT40 TDP1 no CPT: 13µM*; ATXN viability: inactive; ATXN2 expr inh: -26.8%

What do the screens show for `COc1ccc(Br)cc1CN(C)CC(O)COc1ccc(Br)cc1` (stereo not given)?
TGFb inhibitor: inconclusive; DT40 TDP1 CPT: inconclusive; HepG2 tox: 17.8µM*; DT40 TDP1 no CPT: inconclusive; ATXN viability: inactive; ATXN2 expr inh: inconclusive

How did CCc1ccc(-n2nnc(-c3nc(-c4ccc(C)cc4)no3)c2N)cc1 do in these assays?
TGFb inhibitor: 3.4%; DT40 TDP1 CPT: -2.8%; HepG2 tox: -23.2%; DT40 TDP1 no CPT: 1.0%
